# This is a sample that favours compounds with a hit; in the whole collection about 21% have one here.
# CYP2C19 inh = inhibitors of human CYP2C19; 21% of 96,000 active; inhibition, % at 5 µM; P33261; CYP2C19 Supersomes, luciferin-H EGE luminescence, 30 min;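 active = CYP2C19 inhibition above a set limit at 5 µM in the primary screen, cut at about 50% in these data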;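 note: plate controls were negative control wells for no effect and 2.5 mM tranylcypromine positive control for full effect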
# Target sequence (P33261 whole entry, looked up): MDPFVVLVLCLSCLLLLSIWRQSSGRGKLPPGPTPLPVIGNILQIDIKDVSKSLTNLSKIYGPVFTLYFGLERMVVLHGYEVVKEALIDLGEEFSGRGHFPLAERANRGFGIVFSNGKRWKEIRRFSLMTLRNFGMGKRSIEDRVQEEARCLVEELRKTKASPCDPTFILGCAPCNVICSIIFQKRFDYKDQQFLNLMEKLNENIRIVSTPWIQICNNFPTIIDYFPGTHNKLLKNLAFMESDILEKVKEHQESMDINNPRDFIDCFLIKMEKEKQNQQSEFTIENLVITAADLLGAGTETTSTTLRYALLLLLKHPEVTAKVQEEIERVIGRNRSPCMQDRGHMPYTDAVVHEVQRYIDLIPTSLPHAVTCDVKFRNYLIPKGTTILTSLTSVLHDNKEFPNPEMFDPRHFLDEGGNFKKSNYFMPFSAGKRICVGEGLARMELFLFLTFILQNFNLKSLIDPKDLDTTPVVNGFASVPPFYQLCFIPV
# CYP2C9 act = increases human cytochrome P450 2C9 activity; P11712; recombinant CYP2C9, luciferin-H conversion, luminescence; hits give high values; factor 1 = untreated enzyme, 0 = blocked; activation factor at 5 µM; 1.4% of 96,000 active;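 active = activation factor of 2 or more for CYP2C9 at a 5 µM dose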;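 note: 0 = sulfaphenazole-blocked wells and 1 = vehicle-only wells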
# MRP reversal = compounds reversing MRP-mediated drug resistance. H69AR cells + 2 uM doxorubicin, CellTiter-Glo, 72 h. differential viability (reversal), % at 10 µM. 0.04% of 85,000 active. AID 602;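 active = viability drop by adding the cancer drug above about 55%, with treated viability meeting a 40% cutoff, limit read from the data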;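 note: viability without doxorubicin minus viability with 2 µM doxorubicin for each compound; larger differential means the compound sensitizes cells more to doxorubicin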
# MRP-1 activ = activates MRP-1; H69AR cells + doxorubicin, viability rescue, CellTiter-Glo; viability increase, % at 10 µM; 0.61% of 140,000 active; AID 799;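 active = viability gain under doxorubicin at or above a set limit, the compound median plus 3 SD, cut at about 4.7% in these data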;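 note: MRP-1 overexpressing cells given doxorubicin 25 µM after compound pretreatment; 18-22 h compound pretreatment then 72 h with doxorubicin before readout; 0% = doxorubicin-only wells and 100% = vehicle-treated cells without doxorubicin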
# CYP2C9 inhib = blocks human cytochrome P450 2C9; 20% of 96,000 active; P11712; CYP2C9 Supersomes, luciferin-H conversion, luminescence; inhibition, % at 5 µM;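 active = blocking of liver enzyme CYP2C9 beyond about 50% at 5 µM, limit read from the data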
# CYP2C19 act = cytochrome P450 2C19 (human) activation. P33261. recombinant CYP2C19, luciferin-H EGE luminescence; hits give high values; 0 = fully inhibited enzyme, 1 = untreated enzyme. activation factor at 5 µM. 96,000 tested, under 10 active. AID 1025;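 active = activation factor of at least 2 at 5 µM in the primary screen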;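 note: 0 = wells with 2.5 mM tranylcypromine and 1 = vehicle-only wells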
# An asterisk follows results filed as active; nt = not tested or not shown.
SMILES,CYP2C19 inh,CYP2C9 act,MRP reversal,MRP-1 activ,CYP2C9 inhib,CYP2C19 act
CCOC(=O)C1=C(CSc2n[nH]c(N)n2)NC(=O)NC1C (stereo not drawn),4,0.9,-16,-2,10,1
Cc1cccc(NC(=O)CN(C)S(=O)(=O)c2cccc3cccnc23)c1,48,0.5,-2,0,54*,0.5
O=C1CN(C(=O)COC(=O)C2CCN(S(=O)(=O)c3ccccc3C(F)(F)F)CC2)c2ccccc2N1,57*,1.5,nt,0,-51,0.4
O=C(Nc1ccc(Br)c(Cl)c1)c1ccco1,66*,0.6,-29,-2,43,0.3
Cc1cccc(OCC(=O)O/N=C(\N)Cc2ccc(Cl)cc2)c1,1,1.1,2,-1,-7,1
COc1cc(C)c(N(C(C)=O)c2ccccc2)c(C)c1,61*,0.7,4,-4,31,0.4
CCOC(=O)N1C=CC=C[C@@H]2[C@@H](N3C(=O)c4ccccc4C3=O)C(=O)N21,nt,nt,nt,1,nt,nt
Cc1cc2nnc(SCC(=O)NCc3cccs3)n2c2ccccc12,49,3.2*,-27,-4,-221,0.5
CCOC(=O)C(NC(C)=O)(Nc1cccc(F)c1)C(F)(F)F (stereo not drawn),47,0.8,10,-1,15,0.5
CC(C)C(OC(=O)c1cccs1)C(=O)NCc1ccco1 (stereo not drawn),60*,0.6,10,-3,42,0.4
O=C(c1ccc(C#CC2(O)CCCCC2)cc1)N1CCN(C(c2ccccc2)c2ccccc2)CC1,39,0.3,-33,-4,68*,0.6
Cn1c(C(=O)N2CCN(c3ncccn3)CC2)cc2c(=O)n(C)c3ccccc3c21,17,0.1,14,0,93*,0.8
Cc1cc(C)nc(N(C#N)Cc2cccc3ccccc23)n1,59*,2.9*,7,-2,-194,0.4
CCCCOc1ccc(NC(=O)C(=O)NCCCn2ccnc2)cc1,nt,nt,nt,0,nt,nt
COc1cccc(-c2noc(C3CCCN(C(=O)Cc4ccccc4)C3)n2)c1 (stereo not drawn),30,0.6,-6,-1,41,0.7
COc1ccccc1NC(=O)CCC(=O)O,14,0.4,9,0,56*,0.9
CCOC(=O)N1CCC(c2cc(=O)n3[nH]cc(C(=O)OC)c3n2)CC1,-10,0.4,2,-2,62*,1.1
O=C(Nc1cccc(F)c1)C1CC(=O)N(c2ccc(Br)cc2)C1 (stereo not drawn),63*,0.4,nt,-2,63*,0.4
CCc1ccc(NC(=O)CSC2=C(C#N)C(c3ccc4c(c3)OCO4)CC(=O)N2)cc1 (stereo not drawn),nt,nt,4,nt,nt,nt
c1ccc2[nH]c(SCc3ccc(-c4nnco4)cc3)nc2c1,99*,0.1,20,0,95*,0
COc1ccc(OC)c(C(c2nnnn2C2CCCC2)N2CCc3ccccc3C2)c1 (stereo not drawn),80*,0.5,-11,-5,54*,0.2
CC(Cc1cccs1)NC(=O)Nc1cccc(Cl)c1 (stereo not drawn),66*,0.5,16,-1,47,0.3
CCN(CC(=O)Nc1ccccc1Br)Cc1nc2ccccc2c(=O)[nH]1,54*,0.5,0,-4,50,0.5
CCc1nnc(NC(=O)CSc2ncc(-c3ccccc3)n2CC)s1,76*,0.3,-8,-1,72*,0.2
CCCn1c(SCC(=O)c2cc(C)c(C)cc2C)n[nH]c1=O,38,0.3,16,-1,74*,0.6
SMILES,CYP2C19 inh,CYP2C9 act,MRP reversal,MRP-1 activ,CYP2C9 inhib,CYP2C19 act
CN(C)C(=O)Oc1cccc([N+](C)(C)C)c1,nt,nt,-17,-1,nt,nt
COc1ccc(C2=NN(C(C#N)c3ccc(OC)c(OC)c3)C(c3ccccc3)C2)cc1 (stereo not drawn),42,0.3,nt,-2,68*,0.6
CCOc1ccccc1NC(=O)CCCc1nc2ccccc2c(=O)[nH]1,26,0.9,-32,-3,9,0.7
COc1ccccc1N(CC(=O)NC1CCCCC1)C(=O)c1csnn1,nt,nt,18,-1,nt,nt
CCCOc1ccc(NC(=O)OC2CCN(C)CC2)cc1,nt,nt,nt,-2,nt,nt
C(=C1/CCCC2=C1Nc1ncnn1C2c1ccccc1)/c1ccccc1 (stereo not drawn),49,0.7,0,-5,25,0.5
O=C(Nc1cccc(Cl)c1)c1ccc(F)c(S(=O)(=O)NCc2cccs2)c1,nt,nt,nt,-3,nt,nt
CCS(=O)(=O)N1Cc2ccccc2CC1C(=O)Nc1nnc(SCc2ccc(F)cc2)s1 (stereo not drawn),nt,nt,nt,-2,nt,nt
O=C(Nc1nc(-c2ccccc2)cs1)C1c2ccccc2Oc2ccccc21,12,0.3,nt,-1,72*,0.9
CC1CCN(Cc2ccc(-c3nn[nH]n3)cc2)CC1,-11,1.2,-5,-2,-24,1.1
O=C(Nc1cccc(C(F)(F)F)c1)c1cc(-c2ccc(F)cc2)on1,-18,3.5*,4,4,-250,1.2
CCCn1c(SCC(=O)Nc2cc(Cl)ccc2OC)n[nH]c1=O,90*,0.9,-21,-1,8,0.1
O=C(Nc1ccc2c(c1)OCO2)C1CC(c2ccccc2Cl)=NO1 (stereo not drawn),94*,1.8,-2,-2,-75,0.1
CC1=C(C(=O)OCC(C)C)C(c2cccc(F)c2)N2C(=O)C(C)SC2=N1 (stereo not drawn),75*,0.3,-6,1,75*,0.3
C=CCN1C(=O)CN=C1Nc1cc(C)ccc1C,15,0.9,-7,-1,9,0.9
Cn1c(=O)cc(N2CCc3ccccc32)[nH]c1=O,-2,1,3,-3,4,1
Cc1cccc(N2CCN(C(=O)CN3CCOc4ccccc43)CC2C)c1 (stereo not drawn),94*,0.5,-1,-2,54*,0.1
CCCCc1ccc(NC(=O)C2CCCO2)cc1 (stereo not drawn),11,0.8,18,2,20,0.9
Cc1c(C(=O)OCC(=O)NCc2ccc3c(c2)OCO3)cccc1[N+](=O)[O-],nt,nt,nt,-1,nt,nt
CCOc1ccc(OCC)c(NC(=O)CNS(=O)(=O)c2cccs2)c1,30,0.7,nt,-3,34,0.7
CC(C)c1ccc(/C=C(/C#N)c2nnc(NC(=O)c3ccccc3)s2)cc1,nt,nt,nt,-4,nt,nt
CN(C)c1ccc(/C=C/c2cc[n+](C)cc2)cc1,0,1,-17,0,0,1
O=C(CCCN1C(=O)c2ccccc2C1=O)Nc1ccc(S(=O)(=O)N2CCCCC2)cc1,63*,0.1,13,-2,94*,0.4
CCCC(C(=O)NCc1ccc(OC)cc1)N(Cc1ccco1)C(=O)c1snc(C(N)=O)c1N (stereo not drawn),60*,0.5,-2,-2,49,0.4
OCCCc1nc2n(n1)C(c1cccs1)C=C(c1ccccc1)N2 (stereo not drawn),58*,0,-13,-3,96*,0.4
C/C(=N\NC(=O)C1(C)CC1(Br)Br)c1ccc(NC(=O)c2ccc(C)o2)cc1 (stereo not drawn),nt,nt,nt,0,nt,nt
O=C(NCc1cccnc1)C1c2ccccc2C(=O)N1C1CCCCCC1 (stereo not drawn),68*,0.8,13,-1,20,0.3
